# According to PubChem BioAssay (NCI):
# The panel holds about 83,000 compounds, 20% with a hit somewhere; the sample as a whole holds those more often.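 The test compound was applied at a single concentration to cells in 96-well plates for 48 hours, and percent growth was recorded.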 A number with no mark means an inactive call. Active and inactive are the calls of the source. Rule for the calls: active = growth percent below 10; inactive = the rest.
# Tests used:
# Assay in all cases: NCI-60 one-dose screen, 48 h (100 = growth as untreated, 0 = no growth, -100 = all killed)
# Details in all cases: 10 µM unless noted
# RPMI-8226 leukemia = system: RPMI-8226 leukemia
# OVCAR-8 ovarian = system: OVCAR-8 ovarian
# OVCAR-5 ovarian = system: OVCAR-5 ovarian
# OVCAR-4 ovarian = system: OVCAR-4 ovarian
# SK-OV-3 ovarian = system: SK-OV-3 ovarian
# IGROV1 ovarian = system: IGROV1 ovarian
# OVCAR-3 ovarian = system: OVCAR-3 ovarian
# HS 578T breast = system: HS 578T breast
# NCI/ADR-RES ovarian = system: NCI/ADR-RES ovarian
# T-47D breast = system: T-47D breast
Structure (SMILES),growth (RPMI-8226 leukemia),growth (OVCAR-8 ovarian),growth (OVCAR-5 ovarian),growth (OVCAR-4 ovarian),growth (SK-OV-3 ovarian),growth (IGROV1 ovarian),growth (OVCAR-3 ovarian),growth (HS 578T breast),growth (NCI/ADR-RES ovarian),growth (T-47D breast)
COC(=O)/C=C1\SC(=Nc2cccc(OC)c2)N(CCc2c[nH]c3ccccc23)C1=O,19.6%,52.3%,96%,69.7%,72.4%,71.7%,57%,81%,62.9%,46.1%
NS(=O)(=O)c1ccc(N2Cc3cc(Cl)ccc3OC3=C2C(=O)N(CC2CCCCC2)C3=O)cc1,-30% (active),-71.9% (active),-88.7% (active),-95.3% (active),60%,-47.6% (active),-89.6% (active),14.5%,4.6% (active),-55.3% (active)
CN(C)CCCn1c2c(c3cc(-c4ccco4)ccc3c1=O)C(=O)c1ccccc1-2,46.3%,48%,104%,53%,93.1%,52.2%,72%,79.9%,53.6%,49.2%
Cc1nnc(/N=C2\NC(=O)/C(=C/c3ccc(N(C)C)cc3)S2)s1,58.9%,78.6%,99.9%,75.4%,72%,60%,45.4%,85.6%,52.2%,73.6%
CCOC(=O)C1=C(C)n2nc(CC#N)c(C#N)c2NC1c1ccc(Cl)cc1 (stereo not given),101%,108%,103%,99.3%,105%,84.1%,89.3%,106%,91.9%,110%
CCN(CC)c1ccc2c(c1)Oc1nc(N)c(C#N)c(N)c1C2Sc1ccc(OC)cc1 (stereo not given),-28.3% (active),5.24% (active),51.9%,46.2%,34%,-3.83% (active),-15.1% (active),19.7%,46.9%,51.8%
Cc1c(Cl)cccc1NC(=O)c1sc2nc3c(cc2c1N)CN(Cc1ccccc1)CC3,54.8%,64.2%,75.1%,62.4%,44.2%,52.2%,0.716% (active),28.6%,41.4%,56.8%
C=C(C)[C@@H]1CC[C@]2(C(=O)OCCOCCOCC[P+](c3ccccc3)(c3ccccc3)c3ccccc3)CC[C@]3(C)[C@H](CC[C@@H]4[C@@]5(C)CC[C@H](C)C(C)(C)[C@@H]5CC[C@]43C)[C@@H]12,-59.3% (active),-81.3% (active),-72.2% (active),-85.6% (active),-96.9% (active),-70.5% (active),-91.7% (active),-39.2% (active),-59.8% (active),-68.5% (active)
COc1ccc(/C=C/C(=O)Nc2ncnc3nc[nH]c23)cc1,99%,103%,118%,98.8%,113%,105%,104%,101%,96.6%,91.2%
CC1(C)Cc2c(Br)c(Br)c(Br)c(OCC(O)CN3CCOCC3)c2O1 (stereo not given),20.8%,88.9%,99.7%,99.5%,110%,-83.4% (active),57%,98.1%,81.2%,108%
O=C(/C(=C\c1c(-c2ccccc2)[nH]c2ccccc12)S(=O)(=O)c1ccccc1)c1ccccc1,-34.2% (active),66.2%,83.1%,42.8%,23.1%,78.7%,56.3%,72.1%,43.4%,22.2%
c1ccc(-c2cn3ccnc3c(-c3ccc4c(c3)ncn4C3CCCCC3)n2)cc1,81.7%,101%,103%,101%,104%,106%,101%,101%,100%,74.5%
O=c1c2ccccc2oc2ccc(OCCCCCCN3CCCCCC3)cc12,13.3%,50.3%,58.9%,46.6%,72.4%,46.2%,59.8%,81.9%,54.2%,21.5%
CC(=O)Nc1nc2c(c(N)c1C#N)C(c1cccc(Cl)c1)C1=C(CCCC1=O)N2c1sc2c(c1C#N)CCCC2 (stereo not given),22%,37%,87.1%,57.5%,54.7%,59.4%,56.1%,73.7%,46.7%,36.7%
Nc1c(C(=O)Nc2ccccc2Cl)sc2nc3c(cc12)CN(Cc1ccccc1)CC3,103%,118%,95.5%,113%,91.2%,87.5%,85.1%,108%,99.8%,87.8%
COc1ccc(C(=O)c2cc(OC)c(OC)c(OC)c2)cc1OC(=O)C(Cl)(Cl)Cl,17.9%,2.55% (active),63.8%,59.7%,8.13% (active),15.9%,-13.5% (active),38.9%,9.28% (active),63%
COc1ccc(/C(=N\O)c2cc(C)c(OC)c(C)c2)cc1O,12.7%,15.3%,46.7%,67%,51.2%,30.3%,10.1%,33.5%,28.6%,84.9%
CC(C)C[C@H](C(=O)O)N(C)C(=O)[C@@H]1CCCN1C(=O)[C@H](C)OC(=O)[C@H](CCC(N)=O)NC(=O)[C@@H]1CCC(=O)N1,108%,103%,100%,86.8%,92.8%,114%,103%,107%,111%,86.8%
COC(=O)/C=C/c1cc(OC(C)=O)c2c(c1)C(C(=O)OC)C(c1ccc(OC(C)=O)c(OC(C)=O)c1)O2 (stereo not given),11.1%,-12.5% (active),50.5%,49.5%,18.8%,20.1%,3.01% (active),41.1%,6.1% (active),49.3%
Fc1ccc(N/N=C/c2ccc(-n3cccn3)cc2)cc1,97.7%,101%,112%,95.6%,84.6%,78.3%,93.6%,108%,87.6%,86.1%
Cc1cccc(C)c1NCc1nnc(-c2ccco2)o1,77.9%,98.2%,99.8%,101%,87%,85.3%,94.8%,91.5%,97.3%,80.6%
COc1cc2nc3c(=O)n(-c4ccc(C#N)cc4)cnn3c(=O)c2cc1OC,115%,108%,93.4%,97%,101%,103%,92.9%,90.8%,100%,100%
C#C[C@@]1(O)[C@@H](CO)O[C@@H](n2cnc3c(-c4ccccc4)ncnc32)[C@@H]1O,106%,107%,101%,98.5%,105%,106%,107%,113%,102%,84%
C[C@H](Oc1cc(-c2cnn(C3CCNCC3)c2)cnc1N)c1c(Cl)ccc(F)c1Cl,23.3%,77.7%,94.3%,66.7%,87.2%,71.9%,72.3%,56.5%,85.1%,55.7%
COc1ccc(Nc2cc(NC(=O)CNc3cc(OC)c(Cl)c(OC)c3Cl)ncn2)cc1,62.5%,78.2%,88.1%,80.1%,79.8%,74.2%,81.6%,83.4%,84.8%,47.1%
Cc1cc(Cl)cc(CN(Cc2ccccc2)Cc2c(O)ccc3ccccc23)c1O,87.4%,98.5%,116%,105%,97.2%,94.7%,91.7%,102%,96.5%,89.5%
